The values that follow come from PubChem BioAssay (NCI).

The structures appear in SMILES notation. Compounds without any hit were thinned out: in the full panel of roughly 83,000, 20% have a hit.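 For each line, cells grew in 96-well plates with the test compound present at a single concentration for 48 hours.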 Unmarked numbers belong to inactive results. Calls of active or inactive are those of the source.

The test system of the assay is HCT-116 colon. Briefly: NCI-60 one-dose screen, 48 h (100 = growth as untreated, 0 = no growth, -100 = all killed). Particulars: 10 µM. The procedure:
Growth inhibition of the HCT-116 human tumor cell line is measured as a screen for anti-cancer activity. Cells are grown in 96 well plates and exposed to the test compound for 48 hours. Compounds are tested at a single concentration, which is 10^-5 M for most compounds. The reported endpoint is percent growth (GI% or GIPRCNT), where numbers from 0 - 100% represent growth inhibition, and numbers from -100% - 0 represent cell death. For example, a value of 40 represents 60% growth inhibition. A value of 0 means no net growth occurred over the course of the experiment. A value of -40 indicates 40% of cells at the beginning of the experiment died by the end of the experiment. A value of -100 means all cells are dead at the end of the experiment.
NCI-60 Human Tumor Cell Lines Screen was performed using the standard one-dose NCI protocol, which is described in more detail at https://dtp.cancer.gov/discovery_development/nci-60/default.htm.
Compounds with GIPRCNT values below 10 were considered active. Activity score was based on GIPRCNT using the following formula: […]
Score is 0 for GIPRCNT values of 100 or above, 50 for GIPRCNT values of 0, and 100 for GIPRCNT values of -100.
On to `O=C(NCCCCC(c1ccc(F)cc1)c1ccc(F)cc1)NCCCc1cccnc1`, for which the growth was 3.26% (active).

For `COc1cnc2c(c1)C(=O)c1c-2n(CCCNC(C)C)c(=O)c2cc(OC)c(OC)cc12`, the growth is 25.5%.

For `COc1ccc2[nH]c(=O)c(CSc3cccc(N)c3)cc2c1`, the growth is 52.5%.

Regarding `COc1ccc(C(=O)/C=C/c2cc(F)cc(C(F)(F)F)c2)cc1S(N)(=O)=O`, the growth is -55% (active).

On to `COc1ccc(NC(=O)CSc2nnc(-c3ccc4nc(-c5ccc(Cl)cc5)[nH]c4c3)o2)cc1`, for which the growth was 23.2%.

As for `COc1ccc2c3nc4cc(C)c(C)cc4nc3n(CCN(C)C)c2c1`, the growth was -61.1% (active).

As for `CN1C(=O)/C(=C/c2nccs2)SC1=S`, the growth was 85.2%.

As to `CCCCOc1ccc(Nc2nc3ccccc3nc2Nc2ccc(OCCCC)cc2)cc1`, the growth was 49%.

On to `O=C(CSc1nnc(-c2c[nH]c3ccccc23)n1-c1ccccc1)Nc1ccc(C(=O)/C=C/c2ccccc2Cl)cc1`, for which the growth was 22.1%.

`C/C(=N\N=C\c1ccc(N(C)C)cc1)c1ccc2c(c1)Nc1ccccc1S2`: the growth is 31.4%.

In the case of `CN(C)c1ccc(/C=C/c2nc3ccccc3c(=O)n2CC(=O)Nc2ccc(Cl)cc2)cc1`, the growth is 56.8%.

In the case of `CN1CCc2c(sc3ncnc(N/N=C/c4cn(-c5ccccc5)nc4-c4ccc(Cl)cc4)c23)C1`, the growth was 2.65% (active).

Turning to `CCCn1c(=O)c2[nH]c(-c3ccc(OCc4nc5ccccc5[nH]4)cc3)nc2n(CCC)c1=O`, the growth was 5.38% (active).

Take `CC(=O)Nc1ccc(-n2cnc3cc(-c4ccc(O)cc4)ccc32)cc1F`: the growth is 13.9%.

In the case of `CCCn1c(=O)c2[nH]c(-c3ccc(OCc4nc5ccc(C#N)cc5[nH]4)cc3)nc2n(CCC)c1=O`, the growth is 58.2%.

`COc1ccc(C(=O)/C=C/c2ccc(Cl)c(C(F)(F)F)c2)cc1S(N)(=O)=O`: the growth is -71.6% (active).

Take `O=C(NO)c1ccc(Cn2ccc3c(Nc4ccccc4)ncnc32)cc1`: the growth was -9.89% (active).

As for `CCCCSc1nc(Nc2ccc(/C(C)=N/NC(N)=S)cc2)c(C#N)c(-c2ccccc2)n1`, the growth is 24.6%.

On to `CCOP(=O)(OCC)O[C@H]1CCC(=O)[C@@H]2[C@H]1[C@H]1C[C@@H]3[C@@]4(C)CCCC(C)(C(=O)OC)[C@@H]4CC[C@@]23C=C1C(C)C` (stereo not given in full), for which the growth was 32.8%.

Consider `COc1ccc(CCN2C(=O)/C(=C/c3csc(C#N)n3)SC2=S)cc1`, for which the growth is -63.2% (active).

For the molecule `COc1cc(Cn2c(C(F)(F)F)cc3c(Cl)ncnc32)ccn1`, the growth was -23.4% (active).

On to `COc1ccc(/C=N/N=C(\C)c2ccc3c(c2)Nc2ccccc2S3)cc1O`, for which the growth was 38.7%.

For the molecule `O=C(N/C(=C1/OCCN1Cc1ccccc1)[P+](c1ccccc1)(c1ccccc1)c1ccccc1)c1ccccc1`, the growth was 2.1% (active).

For `CN1CCCN(Cc2ccc(C(=O)Nc3cccc(Nc4ccc5c(O)cccc5n4)c3)cc2C(F)(F)F)CC1`, the growth is -67.4% (active).

As for `COc1cc2oc(-c3cccc(C(=O)Nc4ccc(Cl)cc4)c3)cc(=O)c2c(OCCNC(=O)CNC(=O)OC(C)(C)C)c1OC`, the growth is 41.6%.

With `CN(C)c1cccc2c(S(=O)(=O)Nc3cccc(-c4csc(NC(=O)CCCCCN5CCN(c6cc7c(cc6F)C(=O)N(C6CCC(=O)NC6=O)C7=O)CC5)n4)c3)cccc12` (stereo not given), the growth is 68.3%.

For the molecule `O=C(Nc1cccc(C(F)(F)F)c1)c1cncc(C#Cc2cnc3cccnn23)c1`, the growth was 15.4%.

`COc1ccc(-c2ccc(/C=N/NC(=O)c3[nH]c4ccc(Br)cc4c3-c3ccccc3)o2)cc1`: the growth is 18.3%.

As to `NC1=NC(c2ccccc2Cl)N=C(Nc2nn[nH]n2)N1` (stereo not given), the growth was 103%.

For `N#Cc1c(NC(=O)c2ccc(C(O)(C(F)(F)F)C(F)(F)F)cc2)sc2c1CCC(=O)C2`, the growth is -77.7% (active).

Turning to `O=C(CSc1nnc(-c2ccc3nc(-c4ccc(Cl)cc4)[nH]c3c2)o1)Nc1ccc(Br)cc1`, the growth is -61.9% (active).

Turning to `Nc1nc(Nc2ccc(Cl)cc2)nn1Cc1cccc(Br)c1`, the growth was 35.2%.

`N#Cc1c(-c2ccc(F)cc2)nc(SCc2ccc([N+](=O)[O-])cc2)nc1N1CCOCC1`: the growth is 64.4%.

As for `OCCNc1oc(-c2ccccc2)nc1[P+](c1ccccc1)(c1ccccc1)c1ccccc1`, the growth was 7.76% (active).

With `O=C(CNc1nc(-c2ccccc2)cs1)Nc1ccc(Br)cc1`, the growth is -44.9% (active).

With `CCOC(=O)C1NN(c2ccc(S(N)(=O)=O)cc2)c2nc3nc(-c4cccs4)cc(-c4cccs4)c3c(=O)n21` (stereo not given), the growth is 81.2%.

For `Cc1ccc(CSc2nc(Cl)c(C#N)c(-c3ccc(F)cc3)n2)cc1`, the growth was 59.3%.

For `Cc1cc(C)nc(/N=C(\N)Nc2ccc(S(=O)(=O)Nc3nc(C)cc(C)n3)cc2)n1`, the growth is 110%.

Take `CN1CCN(Cc2ccc(NC(=O)c3cncc(C#Cc4cnc5ccc(N[C@@H]6CCOC6)nn45)c3)cc2C(F)(F)F)CC1`: the growth is -63.9% (active).

In the case of `Cc1nc(Nc2nc(C)c3ccc(OCCN4CCOCC4)cc3n2)[nH]c(=O)c1C`, the growth was 6.7% (active).
